“And” between values parts separate entries of the source, which are not always exact repeats. Equal values may be shown once. Inconclusive results are not listed. Where a structure was tested more than once in an assay, its records may differ in their call. The source made the active and inactive calls. Unless noted, the call rests on the fitted dose curve.
Legend:
[1] = qHTS assay to identify small molecule antagonists of the estrogen related receptor signaling pathway with the pleiotropic PPARgamma coactivator (PGC) cell viability counter screen (AID 1224822; active means well fitted curve in the direction sought with a large enough effect in the repeat runs; an effect the other way counts as inactive or inconclusive; further: potency means the concentration at half of the fitted maximal effect)
In short: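 Viability counter-screen read by fluorescence intensity after 30 min with CellTiter-Fluor at 37 C; PGC/ERR reporter cells were exposed to compounds for 17.5 h at 37 C following a 6 h preincubation.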

[2] = qHTS assay to identify small molecule agonists of the estrogen related receptor (ERR) signaling pathway (AID 1224820; active means well fitted curve in the direction sought with a large enough effect in the repeat runs; an effect the other way counts as inactive or inconclusive; further: on the % scale 0 is the no-effect control and ±100 the full control effect)
In short: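 An ERR cell line provided by NTP was seeded at 2,000 cells per well and allowed to settle for 6 h before compounds in DMSO were added. After 18 h at 37 C, luciferase activity was measured by One-Glo luminescence.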

[3] = qHTS assay to identify small molecule agonists of the estrogen related receptor signaling pathway with the pleiotropic PPARgamma coactivator (PGC) (AID 1224823; active means well fitted curve in the direction sought with a large enough effect in the repeat runs; an effect the other way counts as inactive or inconclusive; further: potency means the concentration at half of the fitted maximal effect; on activation: on the % scale 0 is the no-effect control and ±100 the full control effect)
In short: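 Compounds dissolved in DMSO are added by pin tool to PGC/ERR cells that have settled for 6 h, and incubation continues 18 h at 37 C. Reporter output is measured as One-Glo luminescence.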

[4] = qHTS assay for small molecule agonists of the p53 signaling pathway (AID 651631); further: nearly all actives have a fitted effect of over 15% in size; further: potency means the concentration at half of the fitted maximal effect
In short: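 HCT-116 cells carrying a stable p53 response element–beta-lactamase reporter were plated, rested 5 h at 37 °C, then exposed to compound in DMSO for 16 h at 37 °C; reporter activity was read as FRET substrate fluorescence after 2 h at room temperature.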

[5] = qHTS assay to identify small molecule agonists of H2AX (AID 1224845; active means well fitted activation curve with a large enough effect in the signal ratio in the repeat runs, not every such curve was filed as active; the % refers to the signal ratio; further: potency means the concentration at half of the fitted maximal effect)
In short: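 Wild-type CHO-K1 cells plated overnight, then exposed 3 hr at 37C to compounds at 15 concentrations (0.76% DMSO). Lysed, then HTRF anti-pH2AX(S139)-cryptate/anti-H2AX-d2 detection after 24 hr at room temperature; emissions 665 and 620 nm.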

[6] = Caspase-3/7 induction in HepG2 cells by small molecules, qHTS assay (AID 1346978; active means well fitted curve in the direction sought with a large enough effect in the repeat runs; an effect the other way counts as inactive or inconclusive; further: on the % scale 0 is the no-effect control and ±100 the full control effect; nearly all actives have a fitted effect of over 15% in size)
In short: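 Wild-type HepG2 cells (2,000/well) were settled 5 h at 37 C, 5% CO2, then exposed to compounds in DMSO for 17 h. Caspase-3/7 activity was read by luminescence 30 min after adding Caspase-Glo 3/7 reagent at room temperature.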

[7] = biological target: Acetylcholinesterase (Homo sapiens) (UniProt P22303); experiment: Acetylcholinesterase (AChE) small molecule antagonists: colormetric cell-based qHTS assay (AID 1347395); further: nearly all actives have a fitted effect of over 30% in size; further: potency means the concentration at half of the fitted maximal effect
In short: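 SH-SY5Y cells, plated overnight at 37 C, were exposed to compounds for 30 min at 37 C and 5% CO2. Acetylthiocholine plus DTNB was then added, and thiocholine from endogenous AChE was quantified colorimetrically after 90 min at 37 C.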

[8] = biological target: Acetylcholinesterase (Homo sapiens) (UniProt P22303); experiment: Acetylcholinesterase (AChE) small molecule antagonists: enzyme-based qHTS assay (AID 1347397); conditions: Potency: AChE enzyme activity inhibition; outcome: AChE enzyme activity inhibition; further: on the % scale 0 is the no-effect control and ±100 the full control effect; nearly all actives have a fitted effect of over 55% in size
In short: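 Tox21 library chemicals are tested in qHTS format against recombinant human AChE. The enzyme, dispensed at 50 mU/mL, sits with compound for 30 min at room temperature. A DTNB–acetylthiocholine cocktail follows, and colour is read after 10 min.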

[9] = biological target: Acetylcholinesterase (Homo sapiens) (UniProt P22303); experiment: Acetylcholinesterase (AChE) small molecule antagonists: fluorescence cell-based qHTS assay (AID 1347398); conditions: Potency: AChE activity; outcome: AChE activity; further: on the % scale 0 is the no-effect control and ±100 the full control effect; nearly all actives have a fitted effect of over 50% in size
In short: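 Cellular AChE inhibition: SH-SY5Y cells treated with test chemical for 30 min at 37 C, then acetylthiocholine hydrolysis followed over 40 min at room temperature via thiocholine-reactive Thiolite Green fluorescence (490/520 nm).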

[10] = biological target: Acetylcholinesterase (Homo sapiens) (UniProt P22303); experiment: Acetylcholinesterase (AChE) small molecule antagonists: enzyme-based qHTS assay with human liver microsomes (AID 1347399); conditions: Potency: qHTS inhibition; outcome: qHTS inhibition; further: on the % scale 0 is the no-effect control and ±100 the full control effect; nearly all actives have a fitted effect of over 60% in size
In short: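 Recombinant human AChE (50 mU/mL in the enzyme mix) and human liver microsomes (0.25 mg/mL final) were preincubated with compound and NADPH (0.25 mg/mL final) for 30 min at 37 C. Acetylthiocholine/DTNB was then added; thiocholine was read colorimetrically after 10 min at room temperature.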

[11] = qHTS assay to identify small molecule agonists of the estrogen related receptor signaling pathway with the pleiotropic PPARgamma coactivator (PGC) from Tox21 10K library (AID 1224842; active means well fitted curve in the direction sought with a large enough effect in the repeat runs; an effect the other way counts as inactive or inconclusive; further: nearly all actives have a fitted effect of over 15% in size; further: potency means the concentration at half of the fitted maximal effect)
In short: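 PGC/ERR reporter cells (NTP line) were seeded 2,000 per well, rested 6 h at 37 C/5% CO2, then pin-dosed with compounds in DMSO for 18 h at 37 C; luciferase read by One-Glo luminescence after 30 min at room temperature.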

[12] = qHTS assay to identify small molecule agonists of the estrogen related receptor (ERR) signaling pathway from Tox21 library (AID 1224849); conditions: ERR reporter cell line, ONE-Glo luciferase, 18 h; at 92.4 µM (top of the series) unless noted; further: on the % scale 0 is the no-effect control and ±100 the full control effect; nearly all actives have a fitted effect of over 15% in size
In short: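 Luminescent agonist read-out (One-Glo, 30-minute room-temperature incubation) following 18-hour compound treatment at 37 C of the ERR cell line, which had been plated 6 hours before dosing.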

[13] = qHTS assay for identifying genotoxic compounds that show differential cytotoxicity against isogenic chicken DT40 cell lines with known DNA damage response pathways - wild type cell line (AID 743012; active means well fitted curve in the direction sought with a large enough effect in the repeat runs; an effect the other way counts as inactive or inconclusive; further: potency means the concentration at half of the fitted maximal effect; nearly all actives have a fitted effect of over 60% in size)
In short: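 Viability by ATP luminescence (CellTiter-Glo, 30 min RT) after 40 h compound treatment at 37 C/5% CO2, using 300 parental DNA repair-proficient DT40 cells per well.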

[14] = qHTS assay for identifying genotoxic compounds that show differential cytotoxicity against isogenic chicken DT40 cell lines with known DNA damage response pathways - Rev3 mutant cell line (AID 743014; active means well fitted curve in the direction sought with a large enough effect in the repeat runs; an effect the other way counts as inactive or inconclusive; further: potency means the concentration at half of the fitted maximal effect; nearly all actives have a fitted effect of over 55% in size)
[15] = biological target: Androgen receptor (Homo sapiens) (UniProt P10275); experiment: qHTS assay to identify small molecule antagonists of the androgen receptor (AR) signaling pathway (AID 743035; active means well fitted inhibition curve with a large enough effect in the signal ratio in the repeat runs, not every such curve was filed as active; the % refers to the signal ratio; further: on the % scale 0 is the no-effect control and ±100 the full control effect)
In short: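 Antagonist mode: AR-bla HEK293 cells co-treated with test compounds and agonist R1881 for 16 h at 37C, 5% CO2. Beta-lactamase activity read as FRET fluorescence after 2 h room-temperature substrate loading.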

[16] = biological target: Androgen receptor (Homo sapiens) (UniProt P10275); experiment: qHTS assay to identify small molecule agonists of the androgen receptor (AR) signaling pathway using the MDA cell line (AID 743040; active means well fitted curve in the direction sought with a large enough effect in the repeat runs; an effect the other way counts as inactive or inconclusive; further: on the % scale 0 is the no-effect control and ±100 the full control effect; nearly all actives have a fitted effect of over 20% in size)
In short: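 Agonist activity is measured as luciferase luminescence in human MDA-kb2 cells whose MMTV reporter responds to both AR and GR. Compounds in DMSO incubate 16 h at 37C, 0% CO2, and ONE-Glo is read after 30 min.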

[17] = biological target: Peroxisome proliferator-activated receptor gamma (Homo sapiens) (UniProt P37231); experiment: qHTS assay to identify small molecule agonists of the peroxisome proliferator-activated receptor gamma (PPARg) signaling pathway (AID 743094; active means well fitted activation curve with a large enough effect in the signal ratio in the repeat runs, not every such curve was filed as active; the % refers to the signal ratio; further: on the % scale 0 is the no-effect control and ±100 the full control effect)
In short: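 Agonist activity was taken from a beta-lactamase reporter (FRET substrate, 1 h at room temperature) in HEK293H cells carrying a PPARg UAS-bla construct. Compounds in DMSO were incubated 17 h at 37C after a 5 h cell pre-incubation.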

[18] = qHTS assay to identify small molecule antagonists of the estrogen receptor alpha (ER-alpha) signaling pathway using the BG1 cell line in the presence of 0.1 nM 17-beta-estradiol - cell viability counter screen (AID 1259241; active means well fitted curve in the direction sought with a large enough effect in the repeat runs; an effect the other way counts as inactive or inconclusive; further: on the % scale 0 is the no-effect control and ±100 the full control effect; nearly all actives have a fitted effect of over 40% in size)
In short: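 VM7Luc4E2 cells (endogenous ER-alpha, 4×ERE-luciferase), hormone-starved 5 days in charcoal-stripped FBS, were treated with compounds plus 0.1 nM 17beta-estradiol for 22 hr at 37C; viability read in same wells as CellTiter-Fluor live-cell protease fluorescence.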

Sequence of Acetylcholinesterase (Homo sapiens) (P22303 whole entry, looked up): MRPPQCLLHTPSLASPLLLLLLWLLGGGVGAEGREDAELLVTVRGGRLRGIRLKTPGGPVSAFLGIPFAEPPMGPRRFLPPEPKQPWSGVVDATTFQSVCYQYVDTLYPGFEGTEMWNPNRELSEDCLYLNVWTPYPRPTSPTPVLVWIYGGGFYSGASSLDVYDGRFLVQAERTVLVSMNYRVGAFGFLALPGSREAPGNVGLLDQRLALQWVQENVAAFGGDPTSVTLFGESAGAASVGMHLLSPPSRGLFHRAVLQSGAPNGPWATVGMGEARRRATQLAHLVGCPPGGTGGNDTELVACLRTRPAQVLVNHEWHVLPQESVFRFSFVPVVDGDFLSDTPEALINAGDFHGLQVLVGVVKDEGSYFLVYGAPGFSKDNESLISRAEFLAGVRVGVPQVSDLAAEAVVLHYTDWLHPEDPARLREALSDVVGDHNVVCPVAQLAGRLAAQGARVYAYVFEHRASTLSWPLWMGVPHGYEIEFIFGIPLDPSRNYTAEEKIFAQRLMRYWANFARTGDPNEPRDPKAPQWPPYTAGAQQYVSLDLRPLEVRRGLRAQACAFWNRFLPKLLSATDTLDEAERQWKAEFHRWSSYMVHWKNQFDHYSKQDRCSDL
Sequence of Androgen receptor (Homo sapiens) (P10275 whole entry, looked up): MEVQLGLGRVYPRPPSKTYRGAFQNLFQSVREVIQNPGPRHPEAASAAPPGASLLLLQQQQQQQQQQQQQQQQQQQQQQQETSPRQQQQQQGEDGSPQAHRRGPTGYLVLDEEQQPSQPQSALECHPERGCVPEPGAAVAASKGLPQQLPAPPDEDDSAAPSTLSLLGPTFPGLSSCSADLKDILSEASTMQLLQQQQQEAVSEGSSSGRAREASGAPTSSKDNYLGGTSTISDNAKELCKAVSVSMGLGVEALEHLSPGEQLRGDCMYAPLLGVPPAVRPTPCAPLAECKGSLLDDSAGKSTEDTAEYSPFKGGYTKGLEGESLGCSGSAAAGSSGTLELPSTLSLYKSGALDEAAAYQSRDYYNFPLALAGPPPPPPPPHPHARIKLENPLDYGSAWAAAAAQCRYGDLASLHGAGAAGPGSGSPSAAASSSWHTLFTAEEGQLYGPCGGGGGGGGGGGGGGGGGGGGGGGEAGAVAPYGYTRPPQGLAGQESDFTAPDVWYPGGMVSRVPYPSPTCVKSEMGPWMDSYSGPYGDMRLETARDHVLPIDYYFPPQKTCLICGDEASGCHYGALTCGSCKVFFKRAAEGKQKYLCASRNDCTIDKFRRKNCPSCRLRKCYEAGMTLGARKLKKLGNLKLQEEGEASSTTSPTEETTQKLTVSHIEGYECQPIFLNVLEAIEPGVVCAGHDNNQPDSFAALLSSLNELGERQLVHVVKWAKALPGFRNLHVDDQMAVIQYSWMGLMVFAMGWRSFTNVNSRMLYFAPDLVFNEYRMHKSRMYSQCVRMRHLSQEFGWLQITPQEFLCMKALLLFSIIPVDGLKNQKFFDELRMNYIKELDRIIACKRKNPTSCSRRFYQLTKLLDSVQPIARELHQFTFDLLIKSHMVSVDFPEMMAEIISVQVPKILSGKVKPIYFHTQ
Sequence of Peroxisome proliferator-activated receptor gamma (Homo sapiens) (P37231 whole entry, looked up): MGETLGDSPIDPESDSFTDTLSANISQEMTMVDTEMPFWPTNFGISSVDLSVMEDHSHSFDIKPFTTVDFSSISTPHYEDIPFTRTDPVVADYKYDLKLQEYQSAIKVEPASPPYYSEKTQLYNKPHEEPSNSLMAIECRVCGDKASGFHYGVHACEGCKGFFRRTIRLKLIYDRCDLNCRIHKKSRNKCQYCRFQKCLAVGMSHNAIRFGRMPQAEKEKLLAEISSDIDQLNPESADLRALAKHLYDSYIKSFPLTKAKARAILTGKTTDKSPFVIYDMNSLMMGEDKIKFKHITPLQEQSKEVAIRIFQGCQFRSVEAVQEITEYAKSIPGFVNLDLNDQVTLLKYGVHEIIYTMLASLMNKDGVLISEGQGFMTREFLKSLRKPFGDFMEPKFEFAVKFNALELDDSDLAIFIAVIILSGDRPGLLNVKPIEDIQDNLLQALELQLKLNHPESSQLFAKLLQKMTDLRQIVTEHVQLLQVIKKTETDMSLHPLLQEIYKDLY

O=C1CC[C@@]2(O)C3Cc4ccc(O)c5c4C2(CCN3CC2CC2)[C@H]1O5 (some centres not stated)
inactive: Potency [1]

Cc1nccc2c1[nH]c1ccccc12
inactive: Potency [2] | Potency [1] | Potency [3]

O=C(NC1CN2CCC1CC2)c1cc2ccoc2cn1 (configuration not stated)
inactive: Potency [1]

CCNC(=O)[C@H]1O[C@@H](n2cnc3c(N)ncnc32)[C@H](O)C1O (some centres not stated)
active: Potency [3] 168 nM
inactive: Potency [2] | Potency [1]

Cc1c2ccncc2c(C)c2c1[nH]c1ccccc12
inactive: Potency [2] | Potency [3]

Cc1cc([N+](=O)[O-])ccc1N
inactive: Potency [4] | Potency [5] | Potency [6] | Potency [7] | Potency [8] | Potency [9] | Potency [10]

Cc1cccc(C)c1
inactive: Potency [11] | Potency [5] | activity change, positive = activation [12] 1.06% | Potency [6] | Potency [7] | Potency [8] | Potency [9] | Potency [10]

Cc1o[nH]c(=O)c1CC(N)C(=O)O (configuration not stated)
inactive: Potency [1]

O=[N+]([O-])/C=C/c1ccc2c(c1)OCO2
active: Potency [1] 22 µM
inactive: Potency [2] | Potency [3]

CCCC[N+]1(C)C2CC(OC(=O)[C@H](CO)c3ccccc3)CC1C1OC12 (some centres not stated)
inactive: Potency [1]

O=Nc1ccc(Nc2ccccc2)cc1
inactive: Potency [6] | Potency [7] | Potency [8] | Potency [9] | Potency [10]
active: Potency [4] 61.1 µM | Potency [11] 9.74 µM | activity change, positive = activation [12] -79.9%

c1ccc2c(c1)ccc1ncccc12
inactive: activity change, positive = activation [12] -4.48% | Potency [6] | Potency [7] | Potency [8] | Potency [9] | Potency [10]

CN[C@@H]1C[C@@H](c2ccc(Cl)c(Cl)c2)c2ccccc21
inactive: Potency [15] | Potency [16] | Potency [17] | Potency [2]
active: Potency [13] 5.96 µM | Potency [14] 11.9 µM

N#CC1(O)CCCCC1
inactive: Potency [5] | Potency [8] | Potency [9] | Potency [10]

CNc1ccccc1
inactive: Potency [5] | activity change, positive = activation [12] -1.42% | Potency [7] | Potency [8] | Potency [9] | Potency [10]

O=C(O)/C=C/C(=O)O
inactive: Potency [4] | Potency [11] | activity change, positive = activation [12] 4.47% and 1.26% | Potency [18] | Potency [7] | Potency [8] | Potency [9] | Potency [10]

NC(Cc1cc(O)c(O)cc1O)C(=O)O (configuration not stated)
inactive: Potency [2] | Potency [1]

Nc1ccc(N)c2ccccc12
inactive: activity change, positive = activation [12] -69.5% | Potency [6] | Potency [7] | Potency [8] | Potency [9] | Potency [10]

CN1[C@@H]2CC[C@@H]1CC(OC(=O)C(CO)c1ccccc1)C2 (some centres not stated)
inactive: Potency [5]

CCC1C(=O)OCC1Cc1cncn1C (configuration not stated)
inactive: Potency [11] | activity change, positive = activation [12] 4.65% [at 42.5 µM] | Potency [7] | Potency [8] | Potency [9] | Potency [10]

O=P(OC(CCl)CCl)(OC(CCl)CCl)OC(CCl)CCl
inactive: Potency [4] | Potency [11] | Potency [5] | Potency [6] | Potency [7] | Potency [8] | Potency [9] | Potency [10]

Cc1ccc([N+](=O)[O-])c(C)c1
inactive: Potency [4] | activity change, positive = activation [12] -82.5% | Potency [7] | Potency [8] | Potency [9] | Potency [10]

CN1C2CCC1CC(OC(=O)c1cc(Cl)cc(Cl)c1)C2 (configuration not stated)
inactive: Potency [1]

CN1CC[C@@]2(C)c3cc(O)ccc3N(C)C12 (some centres not stated)
inactive: Potency [2] | Potency [3]

ClC(Cl)(Cl)c1ccc(C(Cl)(Cl)Cl)cc1
inactive: Potency [7] | Potency [8] | Potency [9] | Potency [10]
active: Potency [5] 112 µM

O=C1OC(=O)c2c(Br)c(Br)c(Br)c(Br)c21
inactive: Potency [5] | Potency [6] | Potency [7] | Potency [8] | Potency [9] | Potency [10]

O=[N+]([O-])c1ccccc1Cl
inactive: Potency [6]

Clc1nc(Cl)c(Cl)c(Cl)c1Cl
inactive: Potency [11] | Potency [5] | Potency [7] | Potency [8] | Potency [9] | Potency [10]

c1ccc(CCCN2CCN(CCOC(c3ccccc3)c3ccccc3)CC2)cc1
inactive: Potency [2] | Potency [1] | Potency [3]

C[N+]1(C)[C@@H]2CC(OC(=O)[C@H](CO)c3ccccc3)C[C@H]1[C@@H]1O[C@@H]12 (some centres not stated)
inactive: Potency [7] | Potency [8] | Potency [9] | Potency [10]

N#CCCNCCC#N
inactive: Potency [7] | Potency [8] | Potency [9] | Potency [10]

CCCCCCCCCc1ccc(OCCOCCO)cc1
inactive: Potency [5] | Potency [7] | Potency [8] | Potency [9] | Potency [10]

NC(=Nc1ccccc1)Nc1ccccc1
active: Potency [11] 12.2 µM | activity change, positive = activation [12] 17.6%
63.3 µM (active) and inactive: Potency [7]
inactive: Potency [4] | Potency [6] | Potency [8] | Potency [9] | Potency [10]

— PubChem BioAssay (Tox21)
